In PubChem BioAssay:

assay: small molecules captured by biotinylated probe aFGF10 – biochemical, small-molecule microarray, fluorescence 635/667, stem cell growth factor project, primary screen (AID 1071); conditions: higher = more signal;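 also: score merges 667 nm spot intensity and signal to noise from triplicate slides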

Row | SMILES | composite z-score
1 | COC(=O)[C@@]1(Cc2ccccc2)[C@H]2c3cc(C(=O)N4CCCC4)[nH]c3C[C@H]2CN1C(=O)c1ccccc1 | -0.0267
2 | CCOC(=O)[C@H]1C/C=C/C[C@H](C(=O)OCC)C(=O)O[C@H]2[C@@H](OC)O[C@H](CO)[C@@H](OC(=O)CCc3ccccc3)[C@@H]2OC1=O | -0.485
3 | Cc1ccc(F)cc1S(=O)(=O)N[C@@H]1CCN(Cc2ccc(OC(C)C)cc2)C1 | -0.209
4 | COCCOC(=O)N1C(=O)[C@@]2(c3cc(C#CC4=CCCCC4)ccc31)[C@H](C(=O)N1CCN(c3ncccn3)CC1)[C@H]1C(=O)O[C@H](c3ccccc3)[C@H](c3ccccc3)N1[C@@H]2c1ccc(O)cc1 | 0.669
5 | COC(=O)C1(Cc2ccccc2)C=C2C(=C(C(C)C)C(=O)C2C)CN1 (stereo not given) | -0.66
6 | O=C1O[C@H](c2ccccc2)[C@H](c2ccccc2)N2[C@H]1[C@@H](C(=O)O)[C@]1(C(=O)Nc3ccccc31)[C@H]2c1ccc(O)cc1 | 0.338
7 | COc1ccc(NC(=O)O[C@H]2[C@H](OC(=O)Nc3ccc4c(c3)OCO4)[C@@H](OC(=O)Nc3ccc4c(c3)OCO4)[C@@H](OC)O[C@@H]2CO)cc1 | 0.639
8 | COc1c(C)cc(-c2cc3c(c(-c4ccccc4)n2)[Si](C(C)C)(C(C)C)OC3)cc1C | -0.304
9 | C[C@@H](OCc1ccccc1)C1NC(=O)[C@@]23C(=O)N[C@@H](Cc4ccccc4)C2[C@H](C)[C@@]2(C)O[C@H]2C3/C=C/C/C=C\CNC(=O)CNC1=O (stereo not given in full) | 0.25
10 | COc1ccc([Si](C)(C)[C@@H]2[C@@H](CC(=O)N3CCC[C@H]3CO)O[C@]3(C(=O)N(Cc4ccc(N5C(=O)c6cccc7cccc5c67)cc4)c4ccccc43)[C@H]2C)cc1 | 0.995
